# Experimental data: PubChem BioAssay AID624351 (Southern Research Specialized Biocontainment Screening …, 2012)
# About 1,400 (58%) of roughly 2,400 compounds were called active.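 How the source made its calls: active means inhibition of 30% or more at any tested dose; inconclusive means primary hits over the limit that were never retested; inactive means the rest.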 The set was probably picked from earlier hits. Some of the results follow.
# Assay: ADP Hunter readout inhibition without MgcRacGAP – biochemical, coupled enzyme counter-screen, artefact control for MgcRacGAP inhibitor project, dose response (AID 624351);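 further: signal is the ADP detection kit reading of free GDP without any GAP enzyme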;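 on inhibition: 0% = median positive control wells and 100% = median negative control wells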
# Settings: fluorescence, no MgcRacGAP; series mostly up to 80 µM; inhibition: at the top concentration
SMILES,inhibition,IC50
CCN(Cc1ccccc1)c1ccc(/C=N/N2CCOCC2)cc1,,57.8 µM (active)
CCOC(=O)c1[nH]c2ccc(F)cc2c1NC(=O)c1ccccc1C(=O)O,25.5% (inactive),
CCOc1cc(/C=C2\N=C3CCCCCN3C2=O)ccc1O,,55.8 µM (active)
COC(=O)c1c(NC(=O)CCNCc2ccco2)sc2c1CCC2,18.9% (inactive),
c1cc(CN2CCN(C3CCCCCC3)CC2)ccn1,23.8% (inactive),
Cc1cc(/C=C2\SC(=S)NC2=O)c(C)[nH]1,10.3% (inactive),
COc1cc(/C=N/NC(=O)c2ccc3c(c2)OCO3)ccc1O,,31.9 µM (active)
CCCCN(CCCC)CCNC(=O)CSCc1ccc(C)cc1,19.8% (inactive),
c1ccc(CNc2ccc(N3CCOCC3)cc2)cc1,,5.39 µM (active)
O=C1/C(=C\c2ccccc2)CN(C(=O)CCN2CCCCC2)C/C1=C/c1ccccc1,0.94% (inactive),
CCN(CC)c1ccc(C(=C2C=CC(=[N+](CC)CC)C=C2)c2ccccc2)cc1,4.2% (inactive),
C[C@H]1CCC/C=C/[C@@H]2C[C@H](O)C[C@H]2[C@H](O)[C@H](S(=O)c2ccc(O)cc2)CC(=O)O1 (stereo partly drawn),24.2% (inactive),
CN(C)c1ccc(/C=N/O)cc1,,23.9 µM (active)
CN(C)c1ccc(/C=C2/NC(=O)NC2=O)cc1,,52.8 µM (active)
COc1ccc(N2CCC(CNC(=S)Nc3cccc(C)c3)C2)cc1 (stereo not drawn),,72.2 µM (active)
COc1ccccc1CNCC(=O)N1CC(=O)Nc2ccccc21,-1.72% (inactive),
c1ccc(CNC23CC4CC(CC(C4)C2)C3)nc1,17.5% (inactive),
O=C(Nc1ccccc1Cl)/C(Cl)=C(\Cl)S(=O)c1ccccc1 (stereo not drawn),5.09% (inactive),
Oc1ccc(Cc2ccc(Cl)cc2)c(O)c1,,78 µM (active)
O=C1/C(=C/c2ccc(O)c(O)c2)Oc2cc(O)ccc21,,28.2 µM (active)
CN(C)c1ccc(O)c2c1CC1CC3[C@@H](N(C)C)C(=O)C(C(N)=O)=C(O)[C@]3(O)C(=O)C1=C2O (stereo partly drawn),-7.5% (inactive),
COc1cc(OC)c(OC)cc1/C=N/N(C)c1ccccc1,,56.4 µM (active)

SMILES,inhibition,IC50
CC1CC(C)(C)N(C(=O)CN2CCN(C)CC2)c2ccccc21 (stereo not drawn),23.8% (inactive),
Brc1ccc(OCCCN2CCOCC2)cc1,17.2% (inactive),
CCOC(=O)C(NC(=O)N(C)C)(Nc1sc(C)c(CC)c1C#N)C(F)(F)F (stereo not drawn),26.6% (inactive),
Oc1ccc2ccccc2c1Br,,15.8 µM (active)
C/C(CC(=O)Nc1ccc(N(C)C)cc1)=N\NC(=O)c1ccncc1,,74.6 µM (active)
COc1cc(/C=N/NC(=O)CNC(=O)c2cccs2)ccc1O,,38.4 µM (active)
Cc1ccc2c(c1)cc(C(=O)NCc1ccccc1)n2C,1.98% (inactive),
COc1cc(/C(C)=N/N2CCN(c3ccccc3OC)CC2)ccc1O,25.9% (inactive),
S=c1[nH]nc(-c2cccnc2)n1/N=C/c1cccs1,,42.7 µM (active)
Cc1cccc(NC(=O)CCC(=O)N/N=C/c2ccc(O)cc2O)c1,,72.4 µM (active)
O=[N+]([O-])c1cc(Br)c(O)c(C=Nc2ccc(N3CCOCC3)cc2)c1,,13.4 µM (active)
COc1cc(/C=N/N2C(=O)c3ccccc3C2=O)ccc1O,,41.6 µM (active)
COc1cc(/C=C2/C(=O)NN(c3ccc(Cl)cc3)C2=O)cc(Br)c1O,12.1% (inactive),
O=C(c1ccccc1F)N1CCN(Cc2ccc3c(c2)OCO3)CC1,15.9% (inactive),
COc1ccc(-n2sc3ccc(F)cc3c2=O)cc1,22.9% (inactive),
CCN1CCN(CCCOc2ccccc2-c2ccccc2)CC1,21.3% (inactive),
C/C(=C\C(=O)c1cccnc1)Nc1ccc(O)cc1,,13.6 µM (active)
COc1ccc(N2CCC(CNC(=S)Nc3cc(C)cc(C)c3)C2)cc1 (stereo not drawn),28% (inactive),
COc1cc(/C=N/NC(=O)c2cccc(N3CCCC3=O)c2)ccc1O,,34.1 µM (active)
CCCCN(C)CCNC(=O)CSCc1ccc(C)cc1,15.9% (inactive),
COc1cc(N=Nc2c(C)n(C)n(-c3ccccc3)c2=O)ccc1N,,47.2 µM (active)
Cc1ccc(S(=O)(=O)Nc2ccc(N(C)C)cc2)cc1,,31.3 µM (active)

SMILES,inhibition,IC50
COc1cc(/C=C/C(=O)OCC(=O)c2ccc(OC(F)F)cc2)ccc1O,,58.2 µM (active)
O=c1c2cc(F)ccc2sn1-c1ccccc1,22.1% (inactive),
CCOC(=O)C1=C(C)NC(=O)CC1c1cc2c(cc1[N+](=O)[O-])OCO2 (stereo not drawn),,64.2 µM (active)
C=CC[n+]1c(/C=C/c2ccc(OC(C)=O)c(OC)c2)ccc2ccccc21,8.66% (inactive),
O=C(Cn1c(C(=O)NCC2CCCO2)cc2sccc21)c1ccccc1 (stereo not drawn),,81.6 µM (active)
COc1cc(/C=N/N2CCN(c3ccccc3OC)CC2)ccc1O,,36.5 µM (active)
COc1cc(-c2nc3cnccn3c2Nc2c(C)cccc2C)ccc1O,,52.8 µM (active)
CN(c1ccccc1)c1ccc(/C=N/N2CCOCC2)cc1,,36.8 µM (active)
CCOc1cc(/C=N/NC(=O)c2ccc(=O)n(C)c2)ccc1O,,60.4 µM (active)
CC(=O)NC(Nc1c(C)n(C)n(-c2ccccc2)c1=O)C(Cl)(Cl)Cl (stereo not drawn),-1.5% (inactive),
N#CC1=C(S)N(c2ccccc2)C(c2ccc(-c3ccccc3Cl)o2)NC1=O (stereo not drawn),5.31% (inactive),
Oc1ccc(-c2nccs2)cc1,,31.4 µM (active)
Cc1ccc(S(=O)(=O)N2CCCCC2)cc1NC(=O)CNCc1ccco1,18.3% (inactive),
Oc1ccc(-c2csc(Nc3ncccn3)n2)cc1,,21.3 µM (active)
COc1ccccc1COCC(O)CNCC1(N2CCCCC2)CCCCC1 (stereo not drawn),19.2% (inactive),
O=C1ON=C(c2ccccc2)/C1=C/c1ccco1,-3.67% (inactive),
S=c1[nH]nc(-c2ccco2)n1/N=C/c1ccc(Cl)cc1,,51.2 µM (active)
N#CCCN(CCC#N)c1nncs1,3.07% (inactive),
Cc1cc(C)cc(-n2c3nc4ccccc4nc3c3c(=O)n(Cc4ccco4)cnc32)c1,-1.1% (inactive),
Cc1ccc(NCCCCO)cc1C,,43.3 µM (active)
COc1ccc(CN2CCN(Cc3ccco3)CC2)cc1OC,25.7% (inactive),
COc1cc2c(cc1OC)C(/C=C/c1ccco1)=NCC2,3.65% (inactive),

SMILES,inhibition,IC50
CCCN1C(=O)S/C(=C/c2ccc(N3CCOCC3)o2)C1=O,28.1% (inactive),
CN1CCN(CCCNCc2cn(CCC#N)c3ccccc23)CC1,-1.13% (inactive),
COc1ccc(-c2ccc(CCC(=O)O)n2-c2ccc(O)cc2)cc1,11.4% (inactive),
CN1CCN(/N=C/c2nc(-c3ccccc3)n3ccccc23)CC1,,35.6 µM (active)
COc1ccc(CN(C)CCc2ccccn2)cc1OC,20.1% (inactive),
CC1(C)CC(=O)C(C=Nc2ccc(O)cc2)=C(O)C1,,17.4 µM (active)
Oc1ccc(/C=N/Nc2ncnc3nc[nH]c23)cc1,,13.2 µM (active)
CC(=O)Nc1ccc(Oc2nc(-c3ccccn3)nc3ccccc23)cc1,,26.7 µM (active)
COc1ccc(Oc2cn[nH]c2-c2ccc(O)cc2O)cc1,,29.9 µM (active)
COc1cc(/C=N/NC(=O)c2nc(-c3ccccc3)n(-c3ccccc3)n2)ccc1O,,41.9 µM (active)
c1cc2c(cc1NC1CCCCCC1)OCO2,,45.1 µM (active)
COc1cc(/C=C/C(=O)OCC(=O)Nc2ccc(S(=O)(=O)N3CCCC3)cc2)ccc1O,,45.7 µM (active)
COc1cc(/C=C/C(=O)OCC(=O)NCCCc2ccccc2)ccc1O,,33.5 µM (active)
CCc1c(C)nc(N2CCN(c3ccc(OC)cc3)CC2)[nH]c1=O,24.9% (inactive),
CC1(C)CC(=O)C(C=Nc2ccc(N)cc2)=C(O)C1,,82.4 µM (active)
Cn1ccc(=Nc2ccc(NC(=O)c3ccc(N=c4ccn(C)c5ccc([N+](=O)[O-])cc45)cc3)cc2)cc1,6.89% (inactive),
Nc1ccc(Cn2ccc3c4c(N)nc(N)nc4ccc32)cc1,3.98% (inactive),
COc1cc(/C=C/C(=O)OCC(=O)NCC2CCCCC2)ccc1O,,35.4 µM (active)
COc1ccc2nc(C)cc(N/N=C/c3cccc(OC)c3O)c2c1,25% (inactive),
CCOc1ccccc1NC(=O)C(NCCN(C)C)c1ccccc1 (stereo not drawn),21.6% (inactive),
O=c1[nH][nH]cc1C=Nc1ccc(Cl)cc1Cl,2.11% (inactive),
COc1cc(/C=N/NC(=O)Cn2nnc3ccccc32)ccc1O,,20.7 µM (active)

SMILES,inhibition,IC50
Cc1c(NC(=S)N/N=C/c2ccc(O)cc2)c(=O)n(-c2ccccc2)n1C,,68.4 µM (active)
c1cc2c(cc1CN1CCN(C3CCCCCC3)CC1)OCO2,23.1% (inactive),
O=C1C=C(Nc2ccc(O)cc2)C(=O)c2ccccc21,,24.7 µM (active)
Cc1ccccc1C1=C/C(=C(\SS/C(C(=O)c2ccc(OCC(=O)O)c(Cl)c2Cl)=C2\C=C(c3ccccc3C)SS2)C(=O)c2ccc(OCC(=O)O)c(Cl)c2Cl)SS1,7.13% (inactive),
COc1cc(CCNC2=CC(=O)c3ncccc3C2=O)ccc1O,,70.9 µM (active)
CCOC(=O)C1=C(C)Nc2ccccc2S1,,41.3 µM (active)
O=C(Oc1ccc2c(c1)OCO2)c1ccncc1,20% (inactive),
CCOc1ccc(C(=O)NC(=S)Nc2ccc(N3CCCCC3)cc2)cc1[N+](=O)[O-],20% (inactive),
CCN(CC)C(=O)C1CCCN(Cc2ccc3c(c2)OCO3)C1 (stereo not drawn),11.7% (inactive),
COc1cc(/C=C2\SC(N)=NC2=O)ccc1O,,16.4 µM (active)
CCN(CC)CCCC(C)NC(=O)c1c(NC(=O)c2ccccc2)sc2c1CCCC2 (stereo not drawn),14.1% (inactive),
O=C(CCCCCNC(=O)c1ccccc1)N/N=C/c1ccc(O)cc1O,,71 µM (active)
COc1ccc(NC2CCCN(C(=O)c3cccc(N(C)C)c3)C2)cc1 (stereo not drawn),,74.8 µM (active)
CCOC(=O)c1ccc(S(=O)(=O)Nc2nc3cc(S(=O)(=O)NC4=NCCCCC4)ccc3s2)cc1,2.82% (inactive),
COc1ccc(/C=N/Nc2cc(C)nc3ccc(OC)cc23)c(OC)c1,8.35% (inactive),
CC(C)c1ccc(CNc2ccc(N3CCOCC3)cc2)cc1,,7.52 µM (active)
Nc1[nH]c2cc([N+](=O)[O-])ccc2c1-c1ccccn1,,75.4 µM (active)
Nc1ccc2ccc(O)cc2c1,,31.5 µM (active)
COc1ccc(N2CCN(C(CNS(=O)(=O)c3ccc4c(c3)OCCO4)c3ccco3)CC2)cc1 (stereo not drawn),21.5% (inactive),
COc1cccc(CN2CCC(C(=O)N3CCC(C)CC3)CC2)c1,16.9% (inactive),
